Measurements as given in ChEMBL document CHEMBL3988442, “University of Dundee, Small-Polar-MMV Screening Library” (2021).
The whole screen tested about 48,000 compounds, of which about 13,000 (27%) showed an effect of 50% or more. The list shows a part of the results.

The molecules below were run on Wolbachia pipientis (assay: Anti-Wolbachia Cell-Based Screen). Details: 5 µM.
Format: functional
Design: scale not given: in the data most compounds retested in dose-response had high values
`Cc1nnc2n1CCN(CC(O)CN1CCC(C)CC1)C2` (stereo not given) was tested, and the “Percent Effect” value was -0.2217%.
For `Cc1cc(N2C[C@H](C3CC3)[C@@H](N)C2)nc(N2CCCCC2)n1`, the “Percent Effect” value was 11.86%.
For `CCc1noc(CCCC(=O)N2CCCC(c3ccn[nH]3)C2)n1` (stereo not given), the “Percent Effect” value was -18.93%.
In the case of `CN(C)c1cc2c(nn1)CCN(C(=O)c1cc3ccccc3o1)C2`, the “Percent Effect” value is reported as 1.758%.
In the case of `CC(=O)c1cccc(C(=O)N2C[C@@H](CN3CCCCCC3)[C@@H](CO)C2)c1`, the “Percent Effect” value is reported as -7.849%.
With `CS(=O)(=O)c1ccc(CNC[C@H]2COCc3nc4cccnc4n32)cc1` the “Percent Effect” value was -5.618%.
With `COCc1nc(CN2CCN(c3ccc(OC)cc3)C(=O)C2C)no1` (stereo not given) the “Percent Effect” value was 94.02%.
With `c1ccc(Cn2ccnc2CNC2CCCOc3ccccc32)cc1` (stereo not given) the “Percent Effect” value was -11.7%.
`Cc1cc(C(=O)N2CCCCC2C)ccc1NCCCO` (stereo not given) was tested, and the “Percent Effect” value was 3.863%.
In the case of `CCC(CO)N(Cc1ccsc1)Cc1ccc(-c2ccn[nH]2)s1` (stereo not given), the “Percent Effect” value is reported as -9.048%.
`Cc1cncc(C2CCCN(C(=O)c3cccn3C)C2)n1` (stereo not given) was tested, and the “Percent Effect” value was 5.721%.
`COc1cccc(OCC(=O)N(C)c2cccnc2N(C)C)c1` was tested, and the “Percent Effect” value was 85.27%.
With `CC1CC2(CCN(C(=O)c3csnn3)CC2)c2ccccc21` (stereo not given) the “Percent Effect” value was 10.92%.
With `CN1CC2(CCN(C(=O)c3cccnc3)CC2)c2cccc(F)c21.Cl` the “Percent Effect” value was 104.8%.
With `CC(C)S(=O)(=O)NCC1CCCN(C(=O)c2cccnc2)C1` (stereo not given) the “Percent Effect” value was -9.569%.
In the case of `Cn1cccc1-c1cc(C(=O)N2CCCC2c2ccc(C(N)=O)s2)[nH]n1` (stereo not given), the “Percent Effect” value is reported as -10.74%.
With `CC(=O)OCC1CCCCN1C(=O)c1ccc(Cn2ccnc2)o1` (stereo not given) the “Percent Effect” value was 0.6554%.
`c1nnc(Nc2cncc(C3CCCN3CC3CC3)n2)s1` (stereo not given) was tested, and the “Percent Effect” value was 143.4%.
With `O=S(=O)(CCN1CCCC1Cn1cncn1)c1ccccc1` (stereo not given) the “Percent Effect” value was 102.1%.
In the case of `CCN(C)c1ccc(CNC(=O)CCn2cc(C)cn2)cc1F`, the “Percent Effect” value is reported as -2.464%.
In the case of `COCc1cn(C2CCN(C(=O)c3ccc(F)c(C)c3)CC2)nn1`, the “Percent Effect” value is reported as 14.23%.
With `COCCNc1ccc(CNC(=O)Nc2cn[nH]c2)cc1` the “Percent Effect” value was -8.085%.
In the case of `NC(=O)c1ccc(OCCCN2CCC3(CC2)OCCCC3O)cc1` (stereo not given), the “Percent Effect” value is reported as 101.3%.
For `Cn1ccnc1CN(CCO)C(=O)c1nc2ccccc2s1`, the “Percent Effect” value was -11.45%.
In the case of `CS(=O)(=O)N1CCC(CNc2c(Cl)cccc2C#N)CC1`, the “Percent Effect” value is reported as 98.55%.
With `COCCCNC(=O)NCc1ccc(C)cc1` the “Percent Effect” value was 9.073%.
In the case of `Cn1c(NCC(O)c2ccc(F)cc2F)c(C#N)c(=O)n(C)c1=O` (stereo not given), the “Percent Effect” value is reported as -7.398%.
`COc1cc(C(=O)NCc2cc(N3CCOCC3)ncn2)ccn1` was tested, and the “Percent Effect” value was 5.956%.
In the case of `Cc1cnn(C2CCCN(C(=O)c3cn4cccnc4n3)C2)c1` (stereo not given), the “Percent Effect” value is reported as -8.081%.
For `O=C(c1ccc2c(c1)OCO2)N1CCCSCC1CN1CCCC1` (stereo not given), the “Percent Effect” value was 1.32%.
`CCCN1CCC2(CC1)CN(C(=O)c1cccnc1)c1ccc(F)cc12.O=C(O)C(F)(F)F.O=C(O)C(F)(F)F` was tested, and the “Percent Effect” value was 115.7%.
In the case of `COc1cc(F)c(CN2CC[C@@](O)(C3CC3)[C@H](C)C2)cc1OC`, the “Percent Effect” value is reported as 9.055%.
With `F[C@@H]1CN(CC2CC2)C[C@@H]1OCc1nc2ccccc2o1` the “Percent Effect” value was -15.91%.
`CCSCc1ccc(C(=O)N2CCCN(CC(N)=O)CC2)cc1` was tested, and the “Percent Effect” value was 111.3%.
With `O=C(Nc1ccccc1)c1ccc2c(c1)C1(CCCCC1)CN2.O=C(O)C(F)(F)F` the “Percent Effect” value was 15.72%.
`CC(C)c1noc(Cn2ncc3ccccc3c2=O)n1` was tested, and the “Percent Effect” value was -9.946%.
For `COCCOc1ccc(NC(=O)N2CCCC2c2cc(C)no2)cn1` (stereo not given), the “Percent Effect” value was -1.531%.
For `CCC(CC)c1cc(C(=O)N2CCN(C(C)C(N)=O)CC2)on1` (stereo not given), the “Percent Effect” value was -12.57%.
With `CN1CCCC(CCC(=O)N2CCc3sc(C(=O)N(C)C)cc3C2)C1` (stereo not given) the “Percent Effect” value was -22.79%.
For `CCN1CCCC(C)(C(=O)NCc2nnnn2-c2ccccc2)C1` (stereo not given), the “Percent Effect” value was 65.9%.
`CCN(CC)S(=O)(=O)c1ccc2c(c1)N(Cc1ccncc1)C(=O)CS2` was tested, and the “Percent Effect” value was 122%.
For `CN1CCC(N2CCN(C(C(=O)O)c3cccc4c3OCC4)CC2)CC1` (stereo not given), the “Percent Effect” value was -2.868%.
`Cc1ccc(CNC(=O)NCCCn2nc3ccccn3c2=O)s1` was tested, and the “Percent Effect” value was 0.9307%.
With `COCC(=O)N1Cc2nccn2CC(COc2cccnc2)C1` (stereo not given) the “Percent Effect” value was 115.8%.
In the case of `COc1cccc(OCCNCc2c(C)nn(C)c2N(C)C)c1`, the “Percent Effect” value is reported as -5.717%.
With `O=C(Cc1cccnc1)N1C[C@@H]2CC[C@H](C1)N(Cc1ccccc1)C2=O` the “Percent Effect” value was -0.7591%.
For `O=C(NCc1nnc2n1CCC2)c1ccc(Br)s1`, the “Percent Effect” value was 111.9%.
In the case of `Cn1ccnc1SCCNC(=O)Cn1cnc2ccccc2c1=O`, the “Percent Effect” value is reported as 4.017%.
In the case of `Cc1ncc2c(n1)CCN(Cc1nc(Cc3ccccc3)no1)C2`, the “Percent Effect” value is reported as 2.52%.
With `Cc1nc(N2CCCCC2)ncc1-c1cc(=O)[nH]c(N2CCCC2)n1` the “Percent Effect” value was -11.82%.
`Cc1ccc(C(=O)N2CCCC(C(=O)N3CCCCC3)C2)c(O)c1` (stereo not given) was tested, and the “Percent Effect” value was -5.568%.
With `Cc1ccc(C(=O)N[C@H]2CN(CCO)C[C@@H]2C2CC2)cc1Cl` the “Percent Effect” value was 4.454%.
In the case of `N#Cc1ccc(CNCC(C(=O)N2CCOCC2)c2ccccc2)cc1` (stereo not given), the “Percent Effect” value is reported as -11.01%.
With `COc1cccc(CN2CCCCCC2c2cccc(C)c2)c1O` (stereo not given) the “Percent Effect” value was -3.31%.
`CN1CCCCc2c1nc1c(c2N)CCCC1` was tested, and the “Percent Effect” value was 88.26%.
With `Nc1cc2c(nn1)CCN(C(=O)Cc1ccc3c(c1)CCO3)C2` the “Percent Effect” value was 8.586%.
In the case of `CCS(=O)(=O)N1CCCn2c(nc(CN3CCCC3)cc2=O)C1`, the “Percent Effect” value is reported as 124.6%.
For `CCN(CC)C1CCN(c2ncnc3c2CCN(C(=O)C2CC2)C3)C1` (stereo not given), the “Percent Effect” value was -6.613%.
In the case of `O=C(Cc1ccc2c(c1)OCCO2)NCCc1nnc2n1CCC2`, the “Percent Effect” value is reported as -0.3257%.
With `Cc1nn(C)c(N2CCOCC2)c1CNC1CCOc2ccccc21` (stereo not given) the “Percent Effect” value was -6.51%.
For `c1ccc(CC2(CNCc3ncc[nH]3)CCC2)cc1`, the “Percent Effect” value was -10.87%.
For `CC(c1ccccn1)N(C)Cc1ccc(-n2cncn2)cc1` (stereo not given), the “Percent Effect” value was 115.2%.
In the case of `CC(C)c1nccn1C1CCCN(C(=O)c2cn3cccnc3n2)C1` (stereo not given), the “Percent Effect” value is reported as 106.5%.
For `O=C(c1cnccn1)N1CCCC(Cn2cc(C3CCCC3)nn2)C1` (stereo not given), the “Percent Effect” value was -14.19%.
In the case of `CN1CC2(CCN(C(=O)c3ccc4nonc4c3)CC2)CC1=O`, the “Percent Effect” value is reported as -11.27%.
In the case of `CN(C)c1ncc(CNS(=O)(=O)c2cccc3ccccc23)n1C`, the “Percent Effect” value is reported as 5.382%.
For `Cc1ccccc1CSc1ncc(Br)c(C(=O)O)n1`, the “Percent Effect” value was 130.2%.
With `Cc1ccc2cccc(C(=O)NCC3CCN(C(C)C)C3)c2n1` (stereo not given) the “Percent Effect” value was -2.471%.
For `CCCS(=O)(=O)N[C@H]1CN(c2ncccc2C(N)=O)C[C@@H]1C(C)C`, the “Percent Effect” value was -5.813%.
With `NC(=O)c1c[nH]nc1NC(=O)c1cccc(Cl)c1` the “Percent Effect” value was 101.4%.
